The values that follow come from PubChem BioAssay (NCI).

About 83,000 compounds went through this panel and 20% of them were active in at least one assay; those are over-represented in the sample as a whole.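 Cell lines were cultured in 96-well plates, exposed to a single compound concentration, and assessed for percent growth 48 hours later.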 A number with no mark means an inactive call. Active and inactive are the calls of the source. Rule for the calls: active = growth percent below 10; inactive = the rest.

The assay relates to MDA-MB-231 breast. The assay is described as follows: NCI-60 one-dose screen, 48 h (100 = growth as untreated, 0 = no growth, -100 = all killed). The conditions noted are these: 10 µM.
Turning to `COc1ccc(C2c3sc4ccc(C)cc4c3Oc3nc(N)nc(N)c32)cc1` (centres undefined), the growth is 89.3%.
The same measure for `Cc1cc(N=C2NC(=O)S/C2=C\c2ccc(F)cc2)n[nH]1`: 9.79% (active).
As to `Cn1cc(-c2nnc(N)nc2-c2c[nH]c3ccccc23)c2cc(Br)cnc21`, the growth was 54.8%.
Regarding `O=C(CC(=O)Nc1ccc(Oc2ncnc3scc(Nc4n[nH]c(=S)s4)c23)cc1)Nc1ccc(Cl)cc1`, the growth was 73.8%.
As to `O=C1NC2C=CC=CC2/C1=C1/SC(=S)N(C2CC(=O)N(c3ccc(Br)cc3)C2=O)C1=O` (centres undefined), the growth is 101%.
Then `CC1(C)CC(=O)C2=C(C1)N(Cc1ccc(C(=O)O)cc1)C1=C(C(=O)CC(C)(C)C1)C2c1ccc(Cl)cc1`, with 106%; and `Cc1ccc2c(c1)C(=O)/C(=C/c1ccc([N+](=O)[O-])cc1)S2`, with 98.1%.
With `O=C(Nc1ccc(OCc2ccc(Cl)cc2)cc1)Nc1ccc(Cl)c(C(F)(F)F)c1`, the growth was 13.4%.
As to `Cn1cc(-c2nc(N)nnc2-c2c[nH]c3ccccc23)c2cc(Br)cnc21`, the growth is 16.3%.
As to `O=C(CSc1nc2ccccc2c(=O)n1-c1ccc(Cl)cc1)Nc1ccc(-c2nc3ccccc3[nH]2)cc1`, the growth is -14.8% (active).
Then `Cc1ccc2c(c1)C(=O)/C(=C/c1c[nH]c3ccccc13)S2`, with 59.7%.
Take `COc1cccc(O)c1/C=C1\SCc2cc3c(OC)cccc3[o+]c21`: the growth was 102%.
The same measure for `COc1cc(C2CC(c3ccc(Oc4ccc(Cl)cc4)cc3)=NN2c2nc(-c3ccc(Cl)cc3)c(C#N)c(N3CCOCC3)n2)cc(OC)c1OC` (centres undefined): 100%.
Consider `O=C(Nc1ccc(OCC(=O)c2ccc(Cl)cc2)cc1)Nc1ccc(Cl)c(C(F)(F)F)c1`, for which the growth is 48.1%.
Then `Cc1ccc2sc3c(c2c1)Oc1nc[nH]c(=O)c1C3c1cccc(F)c1` (centres undefined), with 91.1%; and `Cc1cc(N=C2NC(=O)/C(=C/c3cc(C(C)(C)C)c(O)c(C(C)(C)C)c3)S2)n[nH]1`, with 22.8%; and `COc1ccc(C2c3sc4ccc(C)cc4c3Oc3nc[nH]c(=O)c32)cc1` (centres undefined), with 83.6%.
With `COc1cccc(C(=O)CSc2nc(-c3ccc(OCc4ccccc4)c(OC)c3)c(C#N)c(=O)[nH]2)c1`, the growth is 91.1%.
In the case of `Cc1ccc(COc2ccc(NC(=O)Nc3ccc(Cl)c(C(F)(F)F)c3)cc2)cc1`, the growth was 90.2%.
Then `CC(C)(C)c1cc(/C=C2\S/C(=N/c3ncn[nH]3)NC2=O)cc(C(C)(C)C)c1O`, with 23.7%.
Take `Cn1cc(/C=C(/SS/C(=C/c2cn(C)c3cccc(C(=O)O)c23)C(=O)O)C(=O)O)c2c(C(=O)O)cccc21`: the growth was 102%.
For the molecule `COc1ccc(C(=O)COc2ccc(NC(=O)Nc3ccccc3)cc2)cc1`, the growth was 94.1%.
With `CCn1c(SCC(=O)Nc2ccc(-c3nc4ccccc4[nH]3)cc2)nc2ccccc2c1=O`, the growth was -71.1% (active).
As to `O=C(Nc1ccc(OCc2ccc(F)cc2)cc1)Nc1ccc(Cl)c(C(F)(F)F)c1`, the growth was 6.32% (active).
The same measure for `O=C(CC(=O)Nc1ccc(Oc2ncnc3scc(Nc4n[nH]c(=S)s4)c23)cc1)Nc1ccc(Br)cc1`: 101%; for `COc1ccc(C(=O)COc2ccc(NC(=O)Nc3ccc(Cl)c(C(F)(F)F)c3)cc2)cc1`: 35.3%.
On to `O=C(Nc1ccc(Oc2ncnc3scc(Nc4n[nH]c(=S)s4)c23)cc1)C1(C(=O)Nc2cccc(C(F)(F)F)c2)CC1`, for which the growth was 92.7%.
For the molecule `O=C1NC(=S)S/C1=C\c1cn(-c2ccccc2)nc1-c1ccc([N+](=O)[O-])cc1`, the growth is 24.7%.
In the case of `O=C(CSc1nc2ccccc2c(=O)n1-c1ccc(Cl)cc1)Nc1ccc(-c2nc3ccc([N+](=O)[O-])cc3[nH]2)cc1`, the growth was 42.7%.
